Compounds with a hit are over-represented: about 10% of the library has one in this group of screens.
CtBP-E1A inh – qHTS Assay for Inhibitors of the CtBP/E1A Interaction. actives 0.49% (n = 340,000). AlphaScreen GST-E1A/His-CtBP binding, 1536-well; stronger effect = lower value. activity change, % (test concentration not listed). CtBP / adenovirus E1A interaction (AlphaScreen); in the data active = activity change below about -65%; inconclusive = mostly about -30% to -63%; also: % is scaled to controls: 0 for no effect and ±100 for the full control effect
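Homogeneous bead-based format: GST-tagged E1A captured on glutathione donor beads, His-tagged CtBP on nickel acceptor beads; compounds precede bead addition by 2 h at 37 °C.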
Six1-Eya2 inh – qHTS Assay for Inhibitors of the Six1/Eya2 Interaction | Homeobox protein SIX1 (Homo sapiens) + Protein phosphatase EYA2 (Homo sapiens), … | AlphaScreen GST-Six1/His-Eya2 binding, biochemical; stronger effect = lower value | activity change, % (test concentration not listed) | actives 0.56% (n = 360,000); in the data active = activity change below about -65%; inconclusive = mostly about -30% to -63%; also: % is scaled to controls: 0 for no effect and ±100 for the full control effect
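Six1/Eya2 binding was read as AlphaScreen signal after compounds were pinned into GST-Six1 plus His-tagged Eya2 (5X stock 250/500 nM) in pH 8.0 Tris/NaCl/TCEP buffer, beads added, then incubated 1 h, 37 C, dark.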
BAZ2B inh – qHTS Assay for Inhibitors of BAZ2B. AlphaScreen BAZ2B-H3K14Ac peptide displacement. actives 4.4% (n = 360,000). AID 504333, 2011. Potency, µM (doses to about 114 µM), for inactives: at the highest dose activity change, negative = inhibition, hits mostly inhibitors. Bromodomain adjacent to zinc finger domain protein 2B (Homo sapiens), Q9UIF8; also: potency is read from the fitted curve at half-maximal effect; % is scaled to controls: 0 for no effect and ±100 for the full control effect; nearly all actives have a fitted effect of over 60% in size
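In this displacement format the biotinylated H3(5-23) peptide acetylated at Lys14 serves as ligand at 50 nM, with BAZ2B at 50 nM in PBS pH 7.4 containing 0.01% Tween-20. Donor and acceptor beads are 10 ug/mL final.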
G9a inh – qHTS Assay for Inhibitors of Histone Lysine Methyltransferase G9a | G9a H3K9 monomethylation, AlphaScreen, 2 h | Potency, µM (series often up to 102 µM), without a hit: at the highest dose activity, negative = inhibition, actives largely listed as inhibitors | Histone-lysine N-methyltransferase EHMT2 (Homo sapiens), Q96KQ7 | actives 8.8% (n = 350,000); also: potency is read from the fitted curve at half-maximal effect; % is scaled to controls: 0 for no effect and ±100 for the full control effect; nearly all actives have a fitted effect of over 75% in size
Target sequence (Q96KQ7 913-1193 limits assumed): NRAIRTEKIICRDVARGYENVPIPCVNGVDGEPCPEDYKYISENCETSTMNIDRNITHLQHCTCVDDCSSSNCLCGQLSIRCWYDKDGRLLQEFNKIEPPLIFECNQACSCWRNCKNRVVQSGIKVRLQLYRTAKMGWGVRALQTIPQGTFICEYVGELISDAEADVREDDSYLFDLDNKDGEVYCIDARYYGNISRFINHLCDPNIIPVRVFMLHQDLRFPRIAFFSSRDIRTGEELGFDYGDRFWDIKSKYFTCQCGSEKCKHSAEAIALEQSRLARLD
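Methyltransferase reactions run at room temperature for 2 h (20 nM enzyme, 500 nM biotin-H3K9 peptide, 20 uM SAM) after a 15 min compound preincubation; product detected by AlphaScreen beads and anti-H3K9me1 antibody.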
HP1b binding inh – HTS for Inhibitors of HP1-beta Chromodomain Interactions with Methylated Histone Tails. Chromobox protein homolog 1 (Homo sapiens), P83916. actives 0.56% (n = 390,000). AID 540317, 2011. Potency, µM (doses to about 114 µM), without a hit: at the top dose activity change, negative = inhibition, most hits filed as inhibitors. AlphaScreen HP1-beta / biotin-H3K9me3 peptide binding; also: potency is read from the fitted curve at half-maximal effect; nearly all actives have a fitted effect of over 70% in size
Target sequence (P83916 whole entry, looked up): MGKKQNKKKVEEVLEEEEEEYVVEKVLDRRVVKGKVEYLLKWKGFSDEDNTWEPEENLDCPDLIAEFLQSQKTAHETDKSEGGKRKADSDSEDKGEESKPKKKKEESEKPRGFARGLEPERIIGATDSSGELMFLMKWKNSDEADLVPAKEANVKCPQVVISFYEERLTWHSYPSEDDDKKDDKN
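AlphaScreen: HP1-beta (50 nM) preformed 30 min with biotin-H3(1-18)K9me3 peptide (50 nM) in PBS pH 7.4, 0.01% Tween-20. Compound added for 30 min at RT, then streptavidin donor/nickel chelate acceptor beads (10 ug/mL) for 30 min.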
JMJD2A Tudor inh – qHTS Assay for Inhibitors of JMJD2A-Tudor Domain; AlphaScreen JMJD2A-Tudor / H3K4me3 peptide binding; Potency, µM (highest dose often 114 µM), without a hit: top-dose activity change, negative = inhibition, usual class: inhibitors; actives 4.4% (n = 390,000); also: potency is read from the fitted curve at half-maximal effect; % is scaled to controls: 0 for no effect and ±100 for the full control effect; nearly all actives have a fitted effect of over 50% in size
* = called active by the depositor; [ ] = remark or other dose. Unless noted, calls follow the shape of the dose curve; as a rule, active = well fitted inhibition curve with a large enough effect; inconclusive = small, poorly fitted or top-dose-only effect; inactive = no such curve, though single readings can be large or run the other way.

`C[C@@H](c1ccccc1)N1C[C@@H](COCc2ccccc2)Oc2cc(N3CC[C@H](O)C3)ccc2S1(=O)=O` gave CtBP-E1A inh -15 and Six1-Eya2 inh -14.
Screening CCOC(=O)c1c(C)n(C)c2ccc(OC)c(NC(=O)CN3CCN(Cc4ccccc4)CC3)c12 returned CtBP-E1A inh 4, Six1-Eya2 inh -2, BAZ2B inh -31%, G9a inh -44%, HP1b binding inh 20% and JMJD2A Tudor inh -24%.
For COc1ccc(C(=S)N2CCC(C(N)=O)CC2)cc1Br the results were CtBP-E1A inh -16, Six1-Eya2 inh -19, BAZ2B inh -1%, G9a inh inconclusive, HP1b binding inh -20% and JMJD2A Tudor inh -17%.
For COc1ccc(C(=O)N/C(=C/c2cccnc2)C(=O)Nc2cccc(C(C)=O)c2)cc1OC the results were CtBP-E1A inh 19, Six1-Eya2 inh 4, BAZ2B inh 3%, G9a inh 0%[12.7 µM], HP1b binding inh 1% and JMJD2A Tudor inh 56µM*.
Screening Cc1nn(-c2nnc(NC3CCCCC3)nn2)c(C)c1Br returned CtBP-E1A inh -23, Six1-Eya2 inh -12, BAZ2B inh 14µM*, G9a inh 22µM*, HP1b binding inh inconclusive and JMJD2A Tudor inh 45µM*.
`C#CCOCCOCCOCCNc1nc(N2CCN(C(=O)[C@H]([C@@H](C)CC)n3cc(CCCN=C(N)N)nn3)CC2)nc(N2CCN(C(=O)[C@H](CCCCN)n3cc(CCC(=O)O)nn3)CC2)n1` gave Six1-Eya2 inh 25, BAZ2B inh -36%, G9a inh 50µM*, HP1b binding inh 57% and JMJD2A Tudor inh -14%.
CCCOc1ccc(C2C(C(=O)c3ccco3)=C(O)C(=O)N2CCN2CCOCC2)cc1OC (configuration not stated) was read as BAZ2B inh -11% and G9a inh inconclusive.
Screening COC(=O)C(CC(=O)c1ccc(Cl)cc1)c1ccccc1 (configuration not stated) returned CtBP-E1A inh 12, Six1-Eya2 inh 32, HP1b binding inh 204% and JMJD2A Tudor inh 95%.
Screening CN1C(=O)C(N=Nc2ccc([N+](=O)[O-])cc2)SC1=S (configuration not stated) returned CtBP-E1A inh -24, Six1-Eya2 inh inconclusive, HP1b binding inh inconclusive and JMJD2A Tudor inh 22µM*.
Screening O=C(NCc1ccccc1)/C(=C/c1ccccc1)NC(=O)c1ccco1 returned CtBP-E1A inh 0, Six1-Eya2 inh 2, BAZ2B inh 5%, G9a inh 25%[59 µM], HP1b binding inh 8% and JMJD2A Tudor inh -5%.
Screening Cc1ccc(S(=O)(=O)Cn2nnnc2CN2CCOCC2)cc1 returned CtBP-E1A inh 4, Six1-Eya2 inh 2, BAZ2B inh -34%, G9a inh -10%[59 µM], HP1b binding inh 51% and JMJD2A Tudor inh -10%.
Screening CCOc1ccc(CN(C)CC(=O)Nc2ccc3c(c2)CCC3)cc1OC returned CtBP-E1A inh -23, Six1-Eya2 inh 8, BAZ2B inh -17%, G9a inh 0%, HP1b binding inh 8% and JMJD2A Tudor inh -17%[57.1 µM].
For COCCn1c(-c2ccc(OC)cc2)c(-c2ccc(OC)cc2)oc1=O the results were CtBP-E1A inh 2, Six1-Eya2 inh -4, BAZ2B inh 35µM*, G9a inh -21%[2.33 µM], HP1b binding inh -12% and JMJD2A Tudor inh -14%.

Compound activity as filed in PubChem BioAssay.
